# According to PubChem BioAssay AID778 (Sanford-Burnham Center for Chemical Genomics, 2007):
# Among all 96,000 compounds or so, about 20,000 (21%) were called active.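 Rule for the calls: active = CYP2C19 inhibition above a set limit at 5 µM in the primary screen (cut at about 50% in these data); inactive = the rest.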 The list is a sample of the results.
# Target: Cytochrome P450 2C19 (Homo sapiens) (UniProt P33261)
# Test: blockers of cytochrome P450 2C19 activity – biochemical, luminescence, ADME assay, primary screen (AID 778);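 note: plate controls were negative control wells for no effect and 2.5 mM tranylcypromine positive control for full effect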
# Settings: CYP2C19 Supersomes, luciferin-H EGE luminescence, 30 min; at 5 µM; stronger effect = higher value
# Chain of Cytochrome P450 2C19 (Homo sapiens) (P33261 whole entry, looked up): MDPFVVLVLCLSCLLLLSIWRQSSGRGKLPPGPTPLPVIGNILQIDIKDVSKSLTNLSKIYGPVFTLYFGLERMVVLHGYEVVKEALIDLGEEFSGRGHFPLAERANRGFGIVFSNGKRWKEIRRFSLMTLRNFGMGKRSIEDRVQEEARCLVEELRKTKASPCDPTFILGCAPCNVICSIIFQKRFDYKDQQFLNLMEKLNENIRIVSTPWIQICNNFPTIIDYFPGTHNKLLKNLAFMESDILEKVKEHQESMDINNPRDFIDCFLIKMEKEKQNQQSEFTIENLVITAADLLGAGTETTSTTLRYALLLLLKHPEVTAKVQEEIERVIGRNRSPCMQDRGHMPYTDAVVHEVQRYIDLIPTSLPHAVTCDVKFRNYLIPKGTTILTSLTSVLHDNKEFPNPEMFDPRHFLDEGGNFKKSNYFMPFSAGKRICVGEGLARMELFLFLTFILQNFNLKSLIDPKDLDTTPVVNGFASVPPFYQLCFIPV
row,Structure (SMILES),inhibition
1,CCOc1ccccc1C1NC(=O)NC(C)=C1C(=O)OCc1ccco1 (stereo unspecified),16.1% (inactive)
2,NC(CSC12CC3CC(CC(C3)C1)C2)C(=O)O (stereo unspecified),12.9% (inactive)
3,O=C(c1cc2c(s1)CCC2)N1CCN(c2ccccc2)CC1,48.8% (inactive)
4,CC(C)CCNC(=O)CN(C(=O)Cn1nnc(-c2ccc(F)cc2)n1)C1CCCC1,17.8% (inactive)
5,Cc1ccccc1CSc1nnc(-c2ccccn2)n1N,43.6% (inactive)
6,CCOc1ccc(C(O)Cn2c(=N)n(CCN3CCCCC3)c3ccccc32)cc1 (stereo unspecified),9.8% (inactive)
7,COc1ccc(CCNC(=O)CCCCn2c(=O)[nH]c3ccccc3c2=O)cc1OC,16.8% (inactive)
8,Cc1nc(SCC(=O)N2CC(=O)Nc3ccccc32)c2c(C)c(C)sc2n1,49.9% (inactive)
9,C=CCn1c(COc2ccccc2)nnc1SCC(=O)NCC(=O)OCC,-8.4% (inactive)
10,CN1/C(=c2/s/c(=C3/C(=O)N(c4ccccc4)NC3=Nc3ccccc3)n(C)c2=O)C(C)(C)c2ccccc21,38.5% (inactive)
11,O=C(NCC1CCC(C(=O)O)CC1)OCc1ccccc1 (stereo unspecified),2.9% (inactive)
12,Cc1nn2c3ccccc3nc2n(C)c1=O,-6.3% (inactive)
13,Cc1ccc(C(=O)Nc2ccc3c(c2)OCO3)cc1S(=O)(=O)N1CCCCC1,92.3% (active)
14,O=S(=O)(NCCNS(=O)(=O)c1ccccc1)c1ccccc1,89% (active)
15,CN(C)c1ccc(CNC23CN4CN(CN(C4)C2)C3)cc1,0.2% (inactive)
16,CC1CCCCC1NC(=O)C1CCCN1S(=O)(=O)c1cccc2nsnc12 (stereo unspecified),69.3% (active)
17,CCCn1c(C(Cc2ccccc2)NC(=O)COC)nc2ccccc21 (stereo unspecified),90.2% (active)
18,Cc1nnc(N(Cc2ccco2)C(=O)c2ccno2)s1,80.5% (active)
19,OC(CN1C2=NCCCN2c2ccccc21)c1ccc(Br)cc1 (stereo unspecified),11.9% (inactive)
20,N#CC1=C(N)Oc2n[nH]c(CSc3ccccc3)c2C12C(=O)Nc1ccccc12 (stereo unspecified),0.5% (inactive)
21,Cc1ccc(CNC(=O)CN2CCN(Cc3ccc(Cl)cc3)C2=O)cc1,15.1% (inactive)
22,CCCCC(=O)Nc1ccc(C(=O)NCCCn2ccnc2)cc1,37.9% (inactive)

row,Structure (SMILES),inhibition
1,COc1ccc([N+](=O)[O-])cc1C1NN=C(c2cccc3ccccc23)S1 (stereo unspecified),32.4% (inactive)
2,O=C(c1cc(-c2cccs2)on1)N1CCCCC1,14.3% (inactive)
3,Cn1c(CN2CCOCC2)nc2cc(NC(=O)c3ccc(Cl)cc3)ccc21,4.8% (inactive)
4,Cc1ccc(O)c(CNc2nc3ccccc3n2C)c1,39.6% (inactive)
5,Cc1cc(=O)n(C)c(=O)n1CCCNc1ccccc1,18.5% (inactive)
6,CCOc1cc(C)c(Cl)cc1S(=O)(=O)n1nnc2ccccc21,66.1% (active)
7,C=CCNC(=O)c1cc(-c2ccccc2O)on1,45.7% (inactive)
8,Cc1cccc(C)c1NC(=O)CCS(=O)(=O)c1cccc2nsnc12,10.7% (inactive)
9,Cc1nn(C)cc1/C=N/NC(=O)c1sc2ccccc2c1Cl,37.3% (inactive)
10,COc1ccc(Nc2nc(=O)[nH]nc2C)cc1,5% (inactive)
11,O=C(CS(=O)(=O)c1cn(Cc2ccc(Cl)cc2)c2ccccc12)N1CCOCC1,35.4% (inactive)
12,Cc1cccc(C(=O)Nc2ccccc2-c2nnn(CC(=O)Nc3ccc4c(c3)OCCO4)n2)c1,-12.5% (inactive)
13,CC(C)Cn1c(N)c(C(=O)NCc2cccs2)c2nc3ccccc3nc21,19.7% (inactive)
14,CCOc1ccc(C(=O)N(Cc2ccc(N(C)C)cc2)C2CCS(=O)(=O)C2)cc1 (stereo unspecified),58.6% (active)
15,CCC(=NC1CC(C)(C)NC(C)(C)C1)C1=C(O)CC(C)(C)CC1=O,3.6% (inactive)
16,Cc1ccc(-c2nc(COC(=O)c3c(C)noc3C)cs2)cc1,54% (active)
17,CCOc1cc(C2C(C(=O)OC)=CN(C3CCCC3)C=C2C(=O)OC)cc(Br)c1O,-1.9% (inactive)
18,COC(=O)CN(c1nc(C)c(Cl)c(OC)n1)S(=O)(=O)c1ccc(C)cc1,19.1% (inactive)
19,CCCOC(=O)C1=C(C)NC2=C(C(=O)C(C(=O)OC)C(C)C2)C1c1ccc(N(C)C)cc1 (stereo unspecified),3.6% (inactive)
20,NC(=NC(=O)c1ccccc1)N1CCOCC1,12% (inactive)
21,Cc1ccc(SCC(=O)c2cc(C)c(OC(=S)N(C)C)c(C)c2)cc1,66.7% (active)
22,CC(C)CC[n+]1ccn(C2=C([O-])c3ccccc3C(=O)/C2=N\S(=O)(=O)c2ccccc2)c1,7.8% (inactive)

row,Structure (SMILES),inhibition
1,Cc1nc(Cl)c2oc3ccccc3c2n1,49.8% (inactive)
2,CCCc1cc(=O)[nH]c(SCC(=O)OCc2ccccc2)n1,55% (active)
3,COc1ccc(C(=O)Nc2cc(C)ccc2NC(=O)COc2ccccc2)cc1,17% (inactive)
4,CCC(c1nnnn1C1CCCC1)N1CCN(C(=O)c2ccco2)CC1 (stereo unspecified),61.3% (active)
5,O=C1c2ccccc2C(Nc2ccc3c(c2)OCCO3)N1Cc1ccco1 (stereo unspecified),72.9% (active)
6,Cn1c(=NC(=O)CSCC(=O)N2CCCCC2)sc2ccccc21,73.6% (active)
7,Cc1ccc(-c2noc(CSc3nnc(-c4cccs4)n3C)n2)cc1,23% (inactive)
8,O=C(NCCCCCCNC(=O)NCc1ccco1)NCc1ccco1,-12.7% (inactive)
9,Nc1nc(Br)c2ccccc2c1-c1ccc(F)cc1,18.7% (inactive)
10,COc1ccc(C(=O)CN(C(=O)c2ccc(Cl)cc2)N2C(=O)c3ccccc3C2=O)cc1,36% (inactive)
11,O=C(NC1=NCCS1)[C@H](Cc1ccccc1)N1C(=O)c2ccccc2C1=O,57.5% (active)
12,O=C(CN1C(=O)COc2ccccc21)NCCN1CCc2ccccc2C1,53.3% (active)
13,COc1ccc(C(=O)NCc2cn3ccccc3n2)cc1,1.2% (inactive)
14,CCN(c1ccccc1)S(=O)(=O)c1ccc(N)cc1,12.9% (inactive)
15,O=C(O)CCCCc1nc2ccccc2s1,-6.9% (inactive)
16,Cc1ccc(Oc2ccc3c(c2)C(=O)N(c2cccc4cccnc24)C3=O)cc1,-1.5% (inactive)
17,CCC(=O)NC(Nc1cc(C)ccn1)(C(F)(F)F)C(F)(F)F,14.8% (inactive)
18,COc1cc2c(cc1NC(=O)CN1CCN(S(=O)(=O)c3ccc(F)cc3)CC1)oc1ccccc12,11.9% (inactive)
19,COc1cc(NC(=O)N2CCOCC2)cc(OC)c1,-9.7% (inactive)
20,CCNC(=O)c1sccc1-n1cccc1,16.3% (inactive)
21,CC1(C)COC(c2cccn2Cc2ccccc2Cl)=N1,2.4% (inactive)
22,Cc1cc(NC(=O)c2cc(-c3cccs3)on2)nn1Cc1ccc(Cl)cc1,2% (inactive)

row,Structure (SMILES),inhibition
1,CC(=O)c1sc(NC(=O)c2cccc3ccccc23)nc1C,-21.9% (inactive)
2,Cc1ccc(-c2n[nH]c(=S)n2/N=C/c2cc3c(cc2[N+](=O)[O-])OCO3)cc1,0.8% (inactive)
3,CCN(CC)S(=O)(=O)c1ccc2nc(COC(=O)c3n[nH]c4ccccc34)[nH]c2c1,9.5% (inactive)
4,Cc1c(C(=O)N2CC(C)OC(C)C2)sc2nc(-c3ccccc3)cn12 (stereo unspecified),3.7% (inactive)
5,C/C(=C\c1ccco1)C1Nc2cccc3cccc(c23)N1,72.8% (active)
6,COc1ccc(CNC(=O)CCn2cccc2)cc1,35% (inactive)
7,O=CN1CCN(C2CC(=O)N(c3ccc4c(c3)OCO4)C2=O)CC1 (stereo unspecified),-12% (inactive)
8,COCCN1C(=O)c2oc3c(C)cc(C)cc3c(=O)c2C1c1cccc(O)c1 (stereo unspecified),70.6% (active)
9,Cn1c(-c2ccco2)nc2cc3ccccc3cc21,53.3% (active)
10,Cn1c(=NC(=O)C2CC2)sc2cc(F)cc(F)c21,13.8% (inactive)
11,Cc1ccc(-c2nnc(C)c(N3CC(C)OC(C)C3)n2)cc1 (stereo unspecified),7.3% (inactive)
12,CC(C)(C)C(=O)Nc1ccc(C(=O)N/N=C/c2ccccc2OC(=O)c2ccc(Cl)cc2Cl)cc1,42.1% (inactive)
13,CN1CCN(c2nc3c(c(=O)[nH]c(=O)n3C)n2Cc2cccc3ccccc23)CC1,1.2% (inactive)
14,CCn1c(SCC(=O)Nc2cccc(F)c2)nnc1-c1cc2cc(Br)ccc2o1,7.3% (inactive)
15,CCCOP(=O)(c1ccc(N(C)C)cc1)C(O)c1cc(OC)c(OC)c(OC)c1 (stereo unspecified),16.9% (inactive)
16,Cc1cccc(C(=O)Nc2nnc(Cc3c[nH]c4ccccc34)s2)c1,8.7% (inactive)
17,Cc1c(NC(=O)c2coc(=O)c(Br)c2)c(=O)n(-c2ccccc2)n1C,-16.3% (inactive)
18,Cn1c(SCc2c(F)cccc2Cl)nnc1-c1cnccn1,25.9% (inactive)
19,Clc1ccc(COn2c(-c3ccc(Cl)cc3Cl)nc3ncccc32)cc1,96.6% (active)
20,CCC(O)CNc1nc(-n2nc(C)cc2C)nc2sc3c(c12)CC(C)(C)OC3 (stereo unspecified),-2.2% (inactive)
21,O=C(CN1C(=O)NC2(CCCC2)C1=O)Nc1ccc(F)c(F)c1F,0.4% (inactive)
22,O=C(CSc1nnc(-c2ccco2)n1CC1CCCO1)c1ccccc1 (stereo unspecified),70.4% (active)

row,Structure (SMILES),inhibition
1,O=C1c2ccccc2NC(c2ccc(-c3cccc(Cl)c3)o2)N1O (stereo unspecified),22.2% (inactive)
2,Cc1nonc1NC(=O)c1ccccc1Br,-11.9% (inactive)
3,O=C1CC(c2cccc(Br)c2)C2=C(CCCC2=O)N1 (stereo unspecified),11.9% (inactive)
4,COc1cccc(NC(=O)CN(C)S(=O)(=O)c2ccc(C)cc2)c1,78.9% (active)
5,COC(=O)c1ccc(COC(=O)c2c(C)nn(Cc3ccccc3Cl)c2Cl)o1,90.5% (active)
6,COC(=O)/C=C/C(=O)NCc1ccco1,-5.7% (inactive)
7,Cc1cc(C)nc(SCc2nnc(SCC(=O)OC3CCCCC3)o2)n1,32.2% (inactive)
8,CC1CCCC(C)N1CCCNC(=O)c1cc2c(=O)n(C)c3ccccc3c2n1C (stereo unspecified),-9.2% (inactive)
9,CCOC(=O)c1ccc(NC(=O)Cn2nnc(-c3ccc(C)cc3)n2)cc1,8.5% (inactive)
10,Cc1ccc(-c2nc(CS(=O)CC(=O)N3CCN(c4ncccn4)CC3)c(C)o2)cc1 (stereo unspecified),24.1% (inactive)
11,Cn1c(C(=O)N2CCC(C(N)=O)CC2)cc2c(=O)n(C)c3ccccc3c21,-10.1% (inactive)
12,CN(C)CCCNc1c2c(c(C#N)c3nc4ccccc4n13)CCC2,0% (inactive)
13,Cc1cccc(NC(=O)c2sc3nc4c(c(-c5ccco5)c3c2N)CCC4)c1,13.8% (inactive)
14,NC(=O)N1CCCC1C(=O)Nc1ccc(Cl)c(Cl)c1 (stereo unspecified),54.3% (active)
15,CCCOC(=O)Nc1sc2c(c1C(=O)OCC)CCC2,-7.3% (inactive)
16,COCCOC(=O)C1=C(C)Nc2nc(C)nn2C1c1ccccc1 (stereo unspecified),17.9% (inactive)
17,COc1ccc(N2CCN(CCNC(=O)CCN3C(=O)COc4ccccc43)CC2)cc1,6.4% (inactive)
18,CCOc1ccc(CCNC(=O)C2CCN(c3ccc(N4CCOCC4)nn3)CC2)cc1OCC,13.9% (inactive)
